In PubChem BioAssay AID590 (National Center for Advancing Translational Sciences (NCATS), 2007):
In all, about 59,000 compounds went through this assay and about 6,500 (11%) were called active. Inconclusive results (about 15%) are left out. Rule as the data show it: active = max dye-equivalent concentration above about 10 nM; inconclusive = mostly about 1.1 nM to 9.6 nM; inactive = weaker than that. Many of the other results were omitted from the sample, so actives are more common in it than they were.

Test: qHTS Assay for Spectroscopic Profiling in A350 Spectral Region
Conditions: Compound autofluorescence, 340/450 nm, Alexa 350 dye-equivalents; hits give high values

Structure (SMILES) | max dye-equivalent concentration
COc1ccc2oc(=O)c(C(=O)N3CCN(c4ccccc4F)CC3)cc2c1 | 41 nM (active)
O=C(Cc1cccs1)N1CCCC(c2nc(-c3ccc(S(=O)(=O)N4CCCC4)cc3)no2)C1 (centres undefined) | inactive
N=c1c2c3c(sc2ncn1CCCN1CCOCC1)CCCCC3 | inactive
O=C1NC(c2ccncc2)Nc2sc3c(c21)CCCC3 (centres undefined) | 58 nM (active)
N#C/C(=C1\CCCN1)c1nc(-c2ccccc2)cs1 | inactive
CCC1=C(C(=O)OC)C(c2cc(OC)ccc2OC)C(C#N)=C(N)O1 (centres undefined) | inactive
ClC(Cl)(Cl)C(N1CCN(c2ccccc2)CC1)N1CCN(c2ccccc2)CC1 | inactive
CCN(CC)P(=O)(C(NC(=O)OC)C(F)(F)C(F)(F)C(F)(F)C(F)F)N(CC)CC (centres undefined) | inactive
CNc1cc(-c2c(C)noc2C)ncn1 | inactive
c1cc(-n2cnnn2)ccc1NC1=NCCC1 | inactive
CC(=O)N=c1ncn(CC(COC(C)=O)OC(C)=O)c2nc[nH]c12 (centres undefined) | inactive
CSc1nnc(-c2ccncc2)n1CCCN1CCCC1=O | inactive
Cc1ccccc1CN1CCN(C(=O)c2cccc(F)c2)CC1 | inactive
Cc1cccc(C)c1NC(=O)N1CC=C(n2c(=O)[nH]c3ccccc32)CC1 | inactive
O=C(c1ccc2c(c1)C(=O)N(c1ccc(Cl)cc1)C2=O)N1CCN(c2ccccn2)CC1 | inactive
O=C(CSc1nnc(-c2ccc(NS(=O)(=O)c3ccccc3)cc2)o1)NCC1CCCO1 (centres undefined) | inactive
O=C(O)c1ccc(NC(=O)C2CCCCC2)cc1 | inactive
O=C(O)C1CC=C(Cl)CC1C(=O)NCc1ccccc1 (centres undefined) | inactive
O=C(OCc1cc2ccccc2[nH]c1=O)c1cccnc1 | inactive
O=S(=O)(NCCOc1cccc2cccnc12)c1ccc(F)cc1 | inactive
COc1ccc(S(=O)(=O)N2CCN(C(=O)c3cccs3)CC2)cc1OC | 3700 nM (active)
COc1ccccc1N1CCN(C(=O)c2ccc(S(=O)(=O)N3CCCCC3)cc2)CC1 | inactive
Cn1c(=O)c2c(nc(N3CCCCCC3)n2CC(=O)c2ccc(Br)cc2)n(C)c1=O | inactive
O=C1CCC(C(=O)Nc2ccc(OC(F)F)cc2)N1 (centres undefined) | 22 nM (active)
CCOC(=O)c1csc(NC(=O)c2ccc(S(=O)(=O)N3CCCC3)cc2)n1 | inactive
N#C/C=C1\Sc2ccccc2C(=O)N1CC(=O)N1CCN(S(=O)(=O)c2ccccc2)CC1 | 15 nM (active)
CN1CCc2c(sc3c2c(NCc2ccco2)nc2nnnn23)C1 | 530 nM (active)

Structure (SMILES) | max dye-equivalent concentration
COc1ccccc1-n1nnnc1S(=O)(=O)Cc1ccc(Cl)cc1 | inactive
COc1ccc(CC(=O)Nc2ccc3c(c2)CCC3)cc1S(=O)(=O)N1CCOCC1 | inactive
CC1(C)Cc2ccccc2-c2nnc(-c3cccc(O)c3)n21 | inactive
CC(=O)Nc1ccc(S(=O)(=O)Nc2nc3n(n2)C(c2ccccc2)CC(=O)N3)cc1 (centres undefined) | inactive
CCOC(=O)N1CCN(CC(=O)Nc2cc(C)nn2-c2nc3ccccc3s2)CC1 | inactive
CC(=O)/C(=N\N=C(N)N)c1ccccc1 | inactive
CCOc1ccc(C(C)C)cc1S(=O)(=O)n1nc(C)cc1C | inactive
COCCn1nnnc1C(c1ccccc1Cl)N1CCN(c2ccccc2OC)CC1 (centres undefined) | inactive
CC(C)c1nc2oc3c(N4CCN(C)CC4)ncnc3c2c2c1CCC2 | inactive
Cc1cc(OCC(=O)O)c(Cl)cc1Cl | inactive
Cc1ccc(NC(=O)N2CCC(C(=O)NCc3ccc(F)cc3)CC2)cc1 | inactive
CSc1nc(N)c(C#N)c(-c2ccccc2Cl)c1C#N | inactive
O=S(=O)(CCc1nc2ccccc2o1)c1ccc(Cl)cc1 | inactive
COC(=O)c1ccc(CSc2ccccc2C)o1 | inactive
O=C(c1cccs1)N1CCC(c2nc3ccccc3s2)CC1 | inactive
N#Cc1c2c(c(-c3ccccc3)[nH]c1=O)CCCC2 | 20 nM (active)
CCn1c(SCC(=O)Nc2nccs2)nnc1-c1ccncc1 | inactive
CCOc1ccccc1C1C(C(=O)OC)=CN(C)C=C1C(=O)OC | 13000 nM (active)
CCCC(=O)Nc1ccc(C(=O)NCCCn2ccnc2)cc1 | inactive
Cn1c(=O)c2c(nc(NCCc3ccccc3)n2Cc2ccccc2)n(C)c1=O | inactive
NC(=NC(=O)c1ccccc1)C1=C(O)CCC1=O | inactive
CCCCNC(=O)CSc1nnc(-c2ccco2)n1C | inactive
COc1ccccc1NC(=O)CSc1nnc(Cn2nnc(-c3ccccc3)n2)n1-c1ccccc1 | inactive
CCOc1cc(NC(=O)c2ccco2)c(OCC)cc1NC(=O)COc1ccccc1 | 78 nM (active)
CC(C)N(C(=O)COC(=O)c1ccccc1C(=O)N1CCN(c2ccc(F)cc2)CC1)C(C)C | inactive
CCN1C(=O)/C(=C2\SC(N3CCCCC3)=NC2=O)c2ccccc21 | 17 nM (active)
Cc1csc(NC(=O)C2CCCN2C(=O)OCC(C)C)n1 (centres undefined) | inactive
